High-throughput results as filed in PubChem.
Hits are enriched below; roughly 9.5% of the tested compounds scored in any of these assays.
NS1 function inh = inhibitors of influenza NS1 protein function; Potency, µM (top dose mostly 46.1 µM), for inactives: top-dose activity, positive = more growth; 270,000 compounds, 0.4% hits; AID 2326; calls by dose curve; note: actives are rising curves; nearly all actives have a fitted effect of over 50% in size
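Read-out: OD600 growth recovery of NS1-expressing budding yeast. Cells grown overnight at 30C in -URA glucose medium, washed, resuspended and diluted 1:100 in 2% galactose assay medium, pH 6.0. Same strain lacking NS1 served as positive control.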
RE007 growth inh = less growth of the S. pombe RE007 Vpr strain. Potency, µM (highest dose often 92.2 µM), for inactives: at the highest dose activity change, negative = less growth, most hits filed as inhibitors. 360,000 compounds, 0.21% hits. S. pombe RE007 Vpr strain, BacTiter-Glo ATP luminescence, 24 h; active = well fitted falling curve with a large enough effect; inconclusive = small, poorly fitted or top-dose-only effect; inactive = no such curve, though single readings can be large or run the other way; note: % is set by controls: 0 for no effect and ±100 for the full control effect; nearly all actives have a fitted effect of over 50% in size
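Fission yeast strain RE007, carrying one chromosomally integrated HIV-1 vpr copy, was seeded at OD 0.01 in PMG+AL medium with 23 nL pinned compound. After 24 h at 30 °C and 99% humidity, viability was read by BacTiter-Glo luminescence.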
Pf growth 96h = P. falciparum growth inhibition at 96 hour, primary screen for plastid delayed-death inhibitors. P. falciparum luciferase reporter growth, 96 h. Potency, µM (titrated, usually from 28.7 µM), without a hit: top-dose activity change, negative = inhibition, usual class: inhibitors. 320,000 compounds, 6.9% hits. AID 504834; note: % is set by controls: 0 for no effect and ±100 for the full control effect
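Erythrocytes infected with luciferase-expressing P. falciparum were dispensed at 2% hematocrit and 0.05% parasitemia (final), then incubated with compounds 96 hours at 37 C in 5% CO2. Luminescence after detection reagent addition reported growth.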
SARS PLpro yeast = SARS-CoV PLP inhibition in yeast | S. cerevisiae expressing SARS-CoV PLpro, growth rescue | 330,000 compounds, 0.19% hits | Potency, µM (top dose mostly 32.9 µM), for the others: top-dose activity, positive = growth rescue, hits mostly activators; calls by dose curve; note: 0% is about no effect; nearly all actives have a fitted effect of over 55% in size
Pf growth 48h = P. falciparum growth inhibition at 48 hours (one generation). AID 504832. 310,000 compounds, 5.9% hits. Potency, µM (series often up to 28.7 µM), inactives show at the highest dose activity change, negative = inhibition, usual class: inhibitors. P. falciparum luciferase growth in erythrocytes, 48 h; note: % is set by controls: 0 for no effect and ±100 for the full control effect
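Erythrocytes infected with P. falciparum carrying an integrated firefly luciferase reporter (2% hematocrit, 0.1% parasitemia final) were exposed to compounds in RPMI 1640 with 0.5% Albumax at 37 C, 5% CO2. Growth inhibition was scored as reduced luminescence.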
Starred values were filed as active, the others as inactive; i = inactive; ? = inconclusive; nt = not tested or not shown; [ ] = remark or other dose. Unless noted, calls come from the whole dose curve; as a rule, active = well fitted inhibition curve with a large enough effect; inconclusive = small, poorly fitted or top-dose-only effect, or another doubt; inactive = no such curve, though single readings can be large or run the other way. Potency is the fitted concentration of half-maximal effect.

SMILES	NS1 function inh	RE007 growth inh	Pf growth 96h	SARS PLpro yeast	Pf growth 48h
COc1ccc(CN=Cc2[nH]c3ccc(Br)c(Cl)c3c2O)cc1	-29%	-24%	?	-17%	3.7µM*
C=CCc1cc(C=Nc2ccc(N3CCOCC3)cc2)cc(OCC)c1O	nt	-8%	nt	nt	nt
Cn1cc(CC(=O)N2CCN(c3ccc(Cl)cc3)CC2)c2ccccc21	-50%	-6%	12µM*	-6%	-9%
CCOc1cc(C=NNC(=O)N(c2ccccc2)c2ccccc2)ccc1O	nt	-12%	nt	nt	nt
COc1ccc(Nc2nc(C)cc(C)n2)cc1Cl	-22%	2%	-29%	-6%	75%
COC(=O)C1CN(S(=O)(=O)c2ccccc2)CCN1S(=O)(=O)c1ccccc1 (configuration not stated)	-6%	3%	?	3%	nt
CN(C)CC/C=C1\c2ccccc2COc2ccc(CC(=O)O)cc21	nt	nt	6%	nt	1%
CCc1noc(C)c1C(=O)N1CCSC1=Nc1cccc(Cl)c1C	-44%	-9%	2.9µM*	-2%	?
C=CCCC(=O)N1C[C@H]2CON(C)[C@H]2C[C@H]1c1cccc(N2CCOCC2)c1	nt	10%	nt	nt	nt
COC(=O)c1cc(Br)c(=O)n(Cc2ccc3c(c2)OCO3)c1	0%	-8%	9.3µM*	4%	?
CC(=O)Nc1ccc(NC(=O)c2ccc(N(C)S(=O)(=O)c3ccc(C)cc3)cc2)cc1	3%	5%	10µM*	3%	1%
COc1ccc(OC)c(NC(=O)c2cc(-c3cc(C)ccc3O)n[nH]2)c1	-2%	-2%	6.6µM*	-1%	?
O=C(O)c1ccc2c(c1)C(=O)N(c1ccc(OCc3ccccc3)cc1)C2=O	-3%	-19%	-18%	1%	46%
O=C(Nc1ccccc1)c1cccc(S(=O)(=O)N2CCCCC2)c1	-4%	6%[3.69 µM]	?	-3%	1%
CCc1ccc(S(=O)(=O)/N=C2\C=C(NS(=O)(=O)c3ccccc3)C(=O)c3ccccc32)cc1	-5%	-18%	-10%	-8%	30%
O=C(Nc1ncccn1)c1ccc([N+](=O)[O-])o1	nt	-12%	64%	0%	8.3µM*
COc1ccc(-n2nc3c(c2NC(=O)c2ccc(S(=O)(=O)N4CCOCC4)cc2)CS(=O)(=O)C3)cc1	nt	5%	2%	5%	-11%
Cc1nc(N2CCN(C(=O)c3ccco3)CC2)c2c3c(sc2n1)CCCC3	-26%	11%	?	-64%	?
O=C(NNC(=O)C1CCCCC1)c1ccc(Br)cc1	4%	27%	-3%	1%	61%
CCN(CC)S(=O)(=O)c1ccc(N2CCOCC2)c(NC(=O)c2ccco2)c1	nt	-4%	nt	-1%	nt
COc1ccc(CC(=O)NCc2ccccc2)cc1S(=O)(=O)N1CCOCC1	-30%	9%	?	-8%	-13%
CCOC(=O)c1ccc(NC(=O)c2cc(C)nn2-c2ccccc2)cc1	4%	11%	-30%	-4%	-21%[0.00184 µM]
COc1ccccc1C(=O)O/N=C(\N)c1ccccc1Cl	-34%	-15%	5%	-30%	192%
O=C1c2ccccc2C(Nc2ccc(Cl)cn2)N1c1ccccn1 (configuration not stated)	-42%	-1%	6%	23%	12µM*
CCCCNC(=O)Cc1coc2ccc3ccccc3c12	-11%	-1%	0%	-6%	-7%
SMILES	NS1 function inh	RE007 growth inh	Pf growth 96h	SARS PLpro yeast	Pf growth 48h
O=C(c1ccco1)N(CCC(c1ccccc1)c1ccco1)Cc1ccccc1 (configuration not stated)	4%	13%	13µM*	-6%	?
CCN(CC)CCN(C)Cc1nc(C(c2ccccc2)c2ccccc2)no1	19%	2%	9.3µM*	5%	?
CCCOC(=O)c1ccc(Oc2cn[nH]c2-c2ccc(O)cc2O)cc1	9%	9%	13µM*	-5%	?
CCC(CC)NC(=O)c1oc2ccccc2c1COc1ccccc1	15%	4%	4.1µM*	26%	6.6µM*
CSc1nccc(N2CCN(c3ccc(F)cc3)CC2)n1	-3%	-26%	12µM*	-69%	?
CN(C(=O)COC(=O)c1cc(=O)[nH]c2ccccc12)c1ccccc1	nt	2%	nt	-1%	nt
Cc1ccc(NC(=O)CC2OC(=O)c3ccccc32)cc1S(=O)(=O)N1CCCCCC1 (configuration not stated)	nt	3%	?	-2%	8.3µM*
CCO[C@@H]1OC(C(=O)N2CCN(C)CC2)=C[C@H](C2CCCCC2)[C@H]1CCCO	-1%	-3%	-20%	-1%	-2%
O=P(O)(c1ccccc1)c1ccccc1O	2%	-11%	12µM*	4%	2%
Cc1cc(C)c(C(=O)c2ccc(C(=O)NC(C)(C)C)cc2)c(C)c1	-59%	14%	3.3µM*	-2%	nt
Cc1ccc(NC(=O)CNc2ccccc2N2CCCC2=O)cc1S(=O)(=O)N1CCCCC1	nt	-24%	9.3µM*	0%	10µM*
CC1=C(C(=O)O)N2C(=O)C(NC(=O)c3ccc(F)cc3)C2SC1 (configuration not stated)	nt	0%	3%	2%	11%
Cc1ccc(OCCSc2nc3ccccc3n2CC(=O)O)cc1C	?	12%	12µM*	3%	8%
COc1ccc(-n2c(SCC(=O)C(C)(C)C)nc3c(sc(=S)n3-c3ccccc3)c2=O)c(OC)c1	?	-9%	0%	1%	2.1µM*
O=C(Oc1ccc2ccccc2c1Cl)N1CCCCCC1	-17%	-28%	3.3µM*	-57%	246%
CC(=O)Nc1ccc(SC[C@H](Cc2ccccc2)N2CCN(CCc3ccccc3)CCC2=O)cc1	-2%	3%	2.9µM*	1%	8.3µM*
CN1CCN2c3ncccc3Cc3ccccc3[C@@H]2C1	-9%	6%	61%	-3%	-12%
CN1CC(=O)NC1=NC(=O)c1ccc(Cl)c(S(=O)(=O)N2CCCCCC2)c1	?	-10%	8.3µM*	8%	?
COc1ccc(OC)c(/C=C/C(=O)N2CCN(S(=O)(=O)c3ccc(C)cc3C)CC2)c1	nt	-25%	13µM*	7%	12µM*
COc1ccc(-c2ccnc3nc(N4CCN(c5ccccc5)CC4)nn23)cc1	8%	19%	9.3µM*	3%	?
Cn1nnnc1Sc1ncnc2scc(-c3cccc(S(C)(=O)=O)c3)c12	nt	nt	?	-5%	10µM*
Cc1sc2nc(C(C)Nc3ccccc3N3CCOCC3)[nH]c(=O)c2c1C (configuration not stated)	?	0%	6.6µM*	9%	9.3µM*
CN(C)c1ccc(CNC(=O)CCS(=O)(=O)c2ccc3c(c2)oc(=O)n3C)cc1	11%	-7%	7%	-6%	?
CC[n+]1c(/C=C/C=C/N(C(C)=O)c2ccccc2)sc2cc(OC)ccc21	7%	-22%	13%	-7%	9.3µM*
C/C=C(\C)CN1CCC(n2nccc2NC(=O)CCCc2ccccc2)CC1	16%	5%	67%	3%	-19%
COc1ccc(-c2cc(C)no2)cc1S(=O)(=O)N1CCOc2ccccc21	10%	-10%	5%	18%	?
CN(C(=O)CCS(=O)(=O)c1ccc2c(c1)oc(=O)n2C)C1CCCCC1	10%	5%	4.7µM*	0%	22%
O=C(COc1cccc2ccccc12)NNC(=O)c1cnccn1	-20%	-13%	?	8%	?
